In the library only some 3.1% were active in any assay of this set; here they are far more common.
TRPM1 prom inh: MITF TRPM1 promoter inhibition in SK-MEL-5 cells. SK-MEL-5 TRPM1 promoter luciferase, 24 h. inhibition, % at 12.5 µM. hit rate 0.83% among 330,000. AID 488899;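 active means mean inhibition across replicates of 60% or more, whatever share of single replicates reaches that level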
HIF-2a inh: blocks HIF-2a reporter activity; 786-0 RCC cells HIF-2a reporter, luciferase luminescence, overnight; inhibition, % at 18.8 µM; hit rate 0.72% among 360,000; AID 624352;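 active means inhibition of the luminescence signal of 40% or more relative to plate controls, in a single-dose primary screen at 18.75 µM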
Peg3 prom inh: reduces Peg3 promoter-driven luciferase expression in HeLa; HeLa PEG-Prom luciferase reporter, luminescence, overnight; inhibition, % at 20 µM; hit rate 1.7% among 360,000; AID 588405;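 active means inhibition of at least 50% at 20 µM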
KKLEB tox: CF airway cell cytotoxicity counter-screen | KKLEB CF airway cells viability, ATPlite luminescence, overnight; hits give low values; cells stimulated with P. aeruginosa culture filtrate | activity change (cytotoxicity), % at 5 µM | hit rate 0.36% among 360,000 | AID 602141;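 active means corrected activity change at or below -50% at 5 µM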
CF NFkB block: cystic fibrosis NF-kB activation inhibition; KKLEB NF-kB-GFP reporter, PAF-induced, GFP fluorescence overnight; hit rate 0.86% among 360,000; inhibition, % at 5 µM;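 active means at least 50% inhibition at 5 µM, scaled per plate between neutral and stimulator controls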;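 further: PAF is a Pseudomonas aeruginosa culture filtrate used as stimulus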
ABHD5-PLIN5 inh: blocks binding of human ABHD5 to perilipin-5. Split G. princeps luciferase complementation, luminescence, 4 h. inhibition, % at 4 µM. hit rate 0.78% among 360,000. AID 602281;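 active means inhibition above the mean inhibition across every tested compound plus 3 SD, cut at about 22% in these data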
Hits are given with their value; ! = not active in a repeat.

What do the screens show for `c1ccc(CNCCC(Cc2ccccc2)c2ccco2)cc1` (centres undefined)?
TRPM1 prom inh: inactive; HIF-2a inh: inactive; Peg3 prom inh: inactive; KKLEB tox: inactive; CF NFkB block: inactive; ABHD5-PLIN5 inh: inactive

Results for N#C/C(=N\Nc1ccc(S(=O)(=O)N2CCc3ccccc32)cc1)C(N)=S ?
TRPM1 prom inh: inactive; HIF-2a inh: inactive; Peg3 prom inh: inactive; KKLEB tox: inactive; CF NFkB block: 58; ABHD5-PLIN5 inh: inactive

How did O=C(Nc1c(Br)cc2c(c1Br)Cc1ccccc1-2)C(Cl)Cl do in these assays?
TRPM1 prom inh: inactive; HIF-2a inh: inactive; Peg3 prom inh: inactive; KKLEB tox: inactive; CF NFkB block: inactive; ABHD5-PLIN5 inh: inactive

What do the screens show for `CC(Oc1ccc(Br)cc1)C(=O)N1CCN(c2ccccn2)CC1` (centres undefined)?
TRPM1 prom inh: inactive; HIF-2a inh: inactive; Peg3 prom inh: inactive; KKLEB tox: inactive; CF NFkB block: inactive; ABHD5-PLIN5 inh: inactive

How did O=C(NC(c1ccc(F)cc1)c1ccc2ccccc2n1)C1CCN(CCOc2ccc(Cl)cc2)CC1 (centres undefined) do in these assays?
HIF-2a inh: inactive; Peg3 prom inh: 96; KKLEB tox: inactive; CF NFkB block: inactive; ABHD5-PLIN5 inh: inactive

Results for CN(C)CCCN(C(=O)CCc1ccccc1)c1nc2c(F)cccc2s1 ?
TRPM1 prom inh: inactive; HIF-2a inh: inactive; Peg3 prom inh: inactive; KKLEB tox: inactive; CF NFkB block: inactive; ABHD5-PLIN5 inh: inactive

How did COc1cc(C(C)=O)ccc1OCC(O)Cn1nc(C)c(C(C)=O)c1C (centres undefined) do in these assays?
TRPM1 prom inh: inactive; HIF-2a inh: inactive; Peg3 prom inh: inactive; KKLEB tox: inactive; CF NFkB block: inactive; ABHD5-PLIN5 inh: inactive

What do the screens show for `CCCNC(=O)NC(=O)COc1ccc(-c2ccc(C#N)cc2)cc1`?
TRPM1 prom inh: inactive; HIF-2a inh: inactive; Peg3 prom inh: inactive; KKLEB tox: inactive; CF NFkB block: inactive; ABHD5-PLIN5 inh: inactive

How did Cc1ccc(-c2c3c(nc4sc(C(N)=O)c(N)c24)CCCC3)o1 do in these assays?
TRPM1 prom inh: inactive; HIF-2a inh: inactive; Peg3 prom inh: inactive; KKLEB tox: inactive; CF NFkB block: inactive; ABHD5-PLIN5 inh: inactive

Results for CCCOc1ccc(/C=C/c2[nH]c(=O)[nH]c(=O)c2[N+](=O)[O-])cc1OCC ?
TRPM1 prom inh: inactive; HIF-2a inh: inactive; Peg3 prom inh: inactive; KKLEB tox: inactive; CF NFkB block: inactive; ABHD5-PLIN5 inh: inactive

Results for C[C@@H](N)C(=O)NC[C@H]1O[C@@H](n2cnc3c(N)ncnc32)[C@H](O)[C@@H]1O ?
TRPM1 prom inh: inactive; HIF-2a inh: inactive; Peg3 prom inh: inactive; KKLEB tox: inactive; CF NFkB block: inactive; ABHD5-PLIN5 inh: inactive

How did Cc1cc(C)n2nc(CNS(=O)(=O)c3ccc(CC(C)C)cc3)nc2n1 do in these assays?
TRPM1 prom inh: inactive; HIF-2a inh: inactive; Peg3 prom inh: inactive; KKLEB tox: inactive; CF NFkB block: inactive; ABHD5-PLIN5 inh: inactive

How did Cc1ccc(C)c(S(=O)(=O)N2CCN(C(=O)/C=C/c3ccco3)CC2)c1 do in these assays?
TRPM1 prom inh: inactive; HIF-2a inh: inactive; Peg3 prom inh: inactive; KKLEB tox: inactive; CF NFkB block: inactive; ABHD5-PLIN5 inh: 43.5

How did O=C1C=CC2(O[C@H](c3ccccc3)[C@@H](c3ccccc3)O2)[C@H](Sc2ccccc2O)C1 do in these assays?
TRPM1 prom inh: 94.2; HIF-2a inh: 89.1; Peg3 prom inh: 107.8; KKLEB tox: -85.7; CF NFkB block: 88.8; ABHD5-PLIN5 inh: 94.3

What do the screens show for `Cc1nc([N+](=O)[O-])c(C(=O)OCc2ccccc2C#N)n1C`?
TRPM1 prom inh: inactive; HIF-2a inh: inactive; Peg3 prom inh: inactive; KKLEB tox: inactive; CF NFkB block: inactive; ABHD5-PLIN5 inh: inactive

How did CC(=O)C1(O)CCC2C3CC(C)C4=CC(=O)C=CC4(C)C3(F)C(O)CC21C (centres undefined) do in these assays?
TRPM1 prom inh: inactive; HIF-2a inh: inactive; Peg3 prom inh: inactive; KKLEB tox: inactive; CF NFkB block: 70.9; ABHD5-PLIN5 inh: inactive

How did COC(=O)c1ccc2nc(NC(=O)C(C)(C)C)sc2c1 do in these assays?
TRPM1 prom inh: inactive; HIF-2a inh: inactive; Peg3 prom inh: inactive; KKLEB tox: -50.2; CF NFkB block: inactive; ABHD5-PLIN5 inh: inactive

What do the screens show for `Cc1cccc(N2CCN(CCCNC(=O)C3CCCN(c4ncnc5c4nc4n5CCCCC4)C3)CC2C)c1` (centres undefined)?
TRPM1 prom inh: inactive; HIF-2a inh: inactive; Peg3 prom inh: 60; KKLEB tox: inactive; CF NFkB block: inactive; ABHD5-PLIN5 inh: inactive

What do the screens show for `NC(=S)N=Nc1c(O)[nH]c2ccccc12`?
TRPM1 prom inh: inactive; HIF-2a inh: inactive; Peg3 prom inh: inactive; KKLEB tox: inactive; CF NFkB block: inactive; ABHD5-PLIN5 inh: inactive

What do the screens show for `Cc1cnc(C)c(Nc2nc(C(N)Cc3ccc(C(F)(F)F)cc3)cs2)n1` (centres undefined)?
HIF-2a inh: inactive; Peg3 prom inh: 108; KKLEB tox: inactive; CF NFkB block: inactive; ABHD5-PLIN5 inh: inactive

How did O=C(CCSc1ccccc1)Nc1nc2c(s1)COc1ccccc1-2 do in these assays?
TRPM1 prom inh: inactive; HIF-2a inh: inactive; Peg3 prom inh: 54; KKLEB tox: inactive; CF NFkB block: inactive; ABHD5-PLIN5 inh: inactive

What do the screens show for `O=C(/C=C(/c1ccc(Cl)cc1)n1cncn1)c1ccccc1`?
TRPM1 prom inh: inactive; HIF-2a inh: inactive; Peg3 prom inh: inactive; KKLEB tox: inactive; CF NFkB block: inactive; ABHD5-PLIN5 inh: inactive

How did O=[N+]([O-])c1ccc(-c2csc(NN=C3CCCC3)n2)cc1 do in these assays?
TRPM1 prom inh: inactive; HIF-2a inh: inactive; Peg3 prom inh: inactive; KKLEB tox: inactive; CF NFkB block: inactive; ABHD5-PLIN5 inh: inactive

How did C/C(=N\NC(=O)c1ccccc1NC(=O)c1ccc(Cl)cc1)c1ccncc1 do in these assays?
TRPM1 prom inh: inactive; HIF-2a inh: inactive; Peg3 prom inh: 64; KKLEB tox: inactive; CF NFkB block: inactive; ABHD5-PLIN5 inh: inactive

What do the screens show for `CCn1cc(C(=O)NCc2ccccc2)c(=O)c2cc(F)c(N3CCN(C(=O)c4ccco4)CC3)cc21`?
TRPM1 prom inh: inactive; HIF-2a inh: inactive; Peg3 prom inh: 68; KKLEB tox: inactive; CF NFkB block: inactive; ABHD5-PLIN5 inh: inactive

How did Clc1ccc(-n2cc(COCc3ccccc3)nn2)cc1 do in these assays?
TRPM1 prom inh: inactive; HIF-2a inh: inactive; Peg3 prom inh: inactive; KKLEB tox: inactive; CF NFkB block: inactive; ABHD5-PLIN5 inh: inactive

How did Cc1cc(C)c2cc(C#N)c(N3CCCN(C(=S)NCCCN(C)C)CC3)nc2c1 do in these assays?
TRPM1 prom inh: 88; HIF-2a inh: inactive; Peg3 prom inh: 104; KKLEB tox: inactive; CF NFkB block: inactive; ABHD5-PLIN5 inh: inactive

Results for Cc1ccc(NC(=O)CCc2c(C)nn(-c3ccc(N4CCCCC4)nn3)c2C)cc1 ?
TRPM1 prom inh: inactive; HIF-2a inh: inactive; Peg3 prom inh: 77; KKLEB tox: inactive; CF NFkB block: inactive; ABHD5-PLIN5 inh: inactive

Results for CCOC(=O)/C(C#N)=N/Nc1ccc(S(=O)(=O)N2CCc3ccccc32)cc1 ?
TRPM1 prom inh: inactive; HIF-2a inh: inactive; Peg3 prom inh: inactive; KKLEB tox: inactive; CF NFkB block: inactive; ABHD5-PLIN5 inh: inactive

How did COc1cccc(CNC(=O)CN2C(=O)CC(c3ccccc3)=Nc3ccccc32)c1 do in these assays?
TRPM1 prom inh: inactive; HIF-2a inh: inactive; Peg3 prom inh: inactive; KKLEB tox: inactive; CF NFkB block: inactive; ABHD5-PLIN5 inh: inactive

Source: PubChem (several laboratories)
